Sampled rows, rich in hits. Any-hit rate of the full collection: about 2.2%.
Giardia killer: Giardia lamblia killing; Giardia lamblia trophozoite viability; hit rate 0.15% among 340,000; activity change, % at 7.66 µM, hits read low; in the data active = activity change below about -80%; inconclusive = between about -30% and that limit;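 also: parasites exposed to compound for two days anaerobically before the ATP read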
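Luminescent ATP signal served as the viability read-out, measured 15-30 min after adding ATP detection reagent to trophozoites that had been incubated with compounds for 48 hrs at 37 deg C anaerobically at 100 cells/well.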
mIDH1 inhibitor: blocks human mutant IDH1 R132H enzyme | O75874 | hit rate 0.093% among 390,000 | IDH1-R132H enzyme, NADPH consumption, diaphorase/resazurin fluorescence | Potency, µM (titrated, usually from 76.6 µM), usual class: inhibitors; also: nearly all actives have a fitted effect of over 65% in size
Target sequence (O75874 whole entry R132H, stated change not applied): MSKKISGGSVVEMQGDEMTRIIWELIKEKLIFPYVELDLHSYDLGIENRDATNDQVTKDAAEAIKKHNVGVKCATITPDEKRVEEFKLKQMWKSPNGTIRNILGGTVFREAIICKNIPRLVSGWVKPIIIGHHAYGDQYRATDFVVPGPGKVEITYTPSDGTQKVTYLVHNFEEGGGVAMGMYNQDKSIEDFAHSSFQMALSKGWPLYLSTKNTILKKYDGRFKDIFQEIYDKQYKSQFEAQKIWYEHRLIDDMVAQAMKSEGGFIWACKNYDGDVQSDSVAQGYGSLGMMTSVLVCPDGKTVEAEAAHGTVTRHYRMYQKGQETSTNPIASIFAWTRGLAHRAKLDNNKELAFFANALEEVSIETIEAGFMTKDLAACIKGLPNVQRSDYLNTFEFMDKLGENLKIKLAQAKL
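IDH1-R132H (0.5 ug/mL) preincubated 30 min with compound, then NADPH (0.016 mM) and alpha-KG (2 mM) added; 80 min at RT, pH 7.5. Remaining NADPH coupled via diaphorase/resazurin to fluorescence (540/590 nm); concentration-response curves normalized to no-enzyme control.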
BRCA1 expr act: BRCA1 expression activation; hit rate 1.1% among 380,000; AID 624202; Potency, µM (highest dose often 46.1 µM), hits mostly activators; MCF7-BRCA1-FFLuc reporter, luminescence, 48 h; response scale: scaled: vehicle 0%, 10 µM genistein 100%; also: nearly all actives have a fitted effect of over 80% in size
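Quantitative HTS in MCF7 cells stably reporting BRCA1 expression via firefly luciferase. Compound treatment lasts 48 h at 37 °C in phenol-red free MEM. Activation is expressed relative to genistein at 10 microM and DMSO.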
TrxR1 substrate: substrates of rat thioredoxin reductase 1. O89049. purified TrxR1 substrate turnover, NADPH consumption readout. Potency, µM (highest dose often 114 µM). hit rate 0.01% among 390,000; also: nearly all actives have a fitted effect of over 50% in size
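Rat TrxR1, dispensed at 90 nM, was prereduced with 400 uM NADPH (final) for 5 min at ~22 deg C, then incubated with compound 15 min before 400 uM selenite. A first-read NADPH fluorescence drop versus no-compound background flagged substrates.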
rTrxR1 inhibitor: rat TrxR1 inhibition; hit rate 1% among 390,000; Potency, µM (series often up to 114 µM), hits mostly inhibitors; AID 588453; recombinant rTrxR1, NADPH fluorescence consumption, selenite substrate; also: nearly all actives have a fitted effect of over 65% in size
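Rat TrxR1 (90 nM in the dispensed reagent) was pre-reduced with 400 uM NADPH for 5 min at room temperature, then incubated with compound for 15 min. After 400 uM selenite was added, NADPH fluorescence (Ex 340/Em 450 nm) was followed for 8 min.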
IL-2 act: activators of IL-2 | hit rate 0.065% among 360,000 | activation, % (series mostly up to about 46 µM) | AID 652025 | IL-2 activation reporter assay, cell-based qHTS; stimulated with anti-CD3/CD4/CD28 beads; in transgenic mouse T cells; in the data active = activation above about 50%; inconclusive = mostly about 30% to 49%
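Unstimulated transgenic mouse T cells; 60-min compound exposure; bead-based TCR/CD4/CD28 stimulation; 18 h culture, 37 degrees C; dual fluorescence (EGFP, DsRed) plate cytometry.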
Of the large screens only hits and unclear results are named; the others gave an inactive call. Unless noted, calls follow the shape of the dose curve; as a rule, active = well fitted curve in the direction sought with a large enough effect; inconclusive = small, poorly fitted or top-dose-only effect, or another doubt; inactive = no such curve, though single readings can be large; an effect the other way counts as inactive or inconclusive.

CCN(CC)c1ccc(NC(=O)/C=C\c2ccccc2Cl)cc1	BRCA1 expr act 3.2µM
CCCC/C=C1/CCC(CN(C)C)C1=O (stereo not given)	rTrxR1 inhibitor 0.631µM
CC(=O)N(CCC(c1ccccc1)c1ccco1)Cc1cccs1 (stereo not given)	rTrxR1 inhibitor 25µM
Cc1ncnc2nc[nH]c12	none (no result: Giardia killer, mIDH1 inhibitor, BRCA1 expr act, IL-2 act)
COc1cc(Cl)c(NC(=O)CN2C(=O)c3cccnc3Sc3ccccc32)c(OC)c1	none (no result: Giardia killer, mIDH1 inhibitor, BRCA1 expr act, IL-2 act)
O=C(COc1ccccc1-c1nc(-c2ccccc2)no1)Nc1cccc([N+](=O)[O-])c1	none (no result: Giardia killer, BRCA1 expr act, IL-2 act)
COc1ccc2nc(C)cc(NCc3ccc(F)cc3)c2c1	IL-2 act 65
Cc1ccc(CN2CCc3nc(N4CCN(C)CC4)ncc3C2)s1	none (no result: Giardia killer, BRCA1 expr act, IL-2 act)
COC(C/C=C/C(=O)COCc1ccccc1)OC	rTrxR1 inhibitor inconclusive
Cc1cc(/C=C2\SC(=S)NC2=O)c(C)n1-c1ccc(O)cc1	BRCA1 expr act 2.2µM, rTrxR1 inhibitor inconclusive
O=C1C=C(c2c(O)ccc3ccccc23)c2ccccc2C1=O	TrxR1 substrate 79µM, rTrxR1 inhibitor inconclusive
CC(C)(C)OC(=O)N1CCC(c2c(C(=O)Nc3ccc4c(c3)OCCO4)cnn2-c2ccccc2)CC1	none (no result: Giardia killer, BRCA1 expr act, IL-2 act)
CCOc1ccc(NC(=O)Cc2ccccc2)cc1	BRCA1 expr act 7.08µM
CC1CCc2c(sc(NC(=O)C3CCCO3)c2C#N)C1 (stereo not given)	BRCA1 expr act 10µM
Cn1/c(=N/NC(=O)c2ccccc2Br)sc2ccccc21	BRCA1 expr act 10µM
CCOC(=O)c1noc2ncnc(Nc3ccc(C)c(F)c3)c12	none (no result: Giardia killer, IL-2 act)
CC(Cc1cccs1)NC(=O)Nc1ccc([N+](=O)[O-])cc1 (stereo not given)	BRCA1 expr act 5.6µM
C#CCOCCOCCOCCNc1nc(N2CCN(C(=O)[C@H](Cc3ccc(O)cc3)n3cc([C@@H](N)CC(C)C)nn3)CC2)nc(N2CCN(C(=O)[C@H](Cc3cc4ccccc4[nH]3)n3cc([C@@H](N)CC(C)C)nn3)CC2)n1	rTrxR1 inhibitor inconclusive
Cn1c(-c2ccc(C=O)s2)nc2ccccc21	BRCA1 expr act 11µM, rTrxR1 inhibitor inconclusive
Cc1csc(NC(=O)COCC(=O)O)c1-c1nc2ccccc2s1	none
Cc1ccc(C(=O)/C=C/c2c[nH]c3ccccc23)cc1	BRCA1 expr act inconclusive
O=C(NCN1CCc2ccccc2C1)c1ccccc1	none
CCOC(=O)c1ccccc1Nc1cn(C(C)=O)c2ccccc12	rTrxR1 inhibitor inconclusive
COc1ccc(CCNC(=O)CSc2ccsc2[N+](=O)[O-])cc1OC	Giardia killer -89
CCn1cc(C(=O)NCc2ccco2)c2cc(OC)c(OC)cc2c1=O	none
COc1ccc(C(=O)/C=C/c2ccc3c(c2)OCCO3)cc1	none
COc1cccc(-n2c(SCc3ccccc3C)nc3c([nH]c4ccccc43)c2=O)c1	none (no result: Giardia killer, IL-2 act)
O=C(NNCc1ccccc1)c1ccccc1	none
O=C(C[N+]1(CC(O)c2ccccc2)CCOCC1)c1ccccc1 (stereo not given)	none (no result: Giardia killer, mIDH1 inhibitor, BRCA1 expr act, IL-2 act)
S=c1sc2c(Cl)ncnc2n1-c1ccccc1	rTrxR1 inhibitor 16µM
O=C(Nc1ccc(Br)cc1)c1cnccn1	BRCA1 expr act 8.9µM
COc1cc(C(Nc2ccccn2)c2ccc3ccc(C)nc3c2O)cc(OC)c1O (stereo not given)	rTrxR1 inhibitor 1.3µM
Nc1c(C(=O)Nc2ccccc2)sc2nc(N3CCOCC3)c3c(c12)CCCC3	BRCA1 expr act 12.6µM (no result: Giardia killer, TrxR1 substrate, rTrxR1 inhibitor)
CCCS(=O)(=O)c1ncc(Cl)c(C(=O)N(Cc2ccccc2)Cc2ccco2)n1	rTrxR1 inhibitor 1.8µM (no result: IL-2 act)
Cc1ccc(CN(C)C(=O)c2cc(Br)c(Br)s2)o1	rTrxR1 inhibitor 50µM
CC(=O)NCCCC(=O)NNC1CC(=O)N(c2cccc(Cl)c2)C1=O (stereo not given)	rTrxR1 inhibitor 14µM
OCCNc1ncnc2c1c(-c1ccccc1)c(-c1ccccc1)n2Cc1ccco1	rTrxR1 inhibitor inconclusive
CC12C=CC3(CN(Cc4ccccc4)C(=O)C3C1C(=O)NCc1ccco1)O2 (stereo not given)	rTrxR1 inhibitor 56.2µM
CC1=C(c2ccc(C(C)C)cc2)S(=O)(=O)NC1=NCc1ccccc1Br	none (no result: Giardia killer, BRCA1 expr act, IL-2 act)
O=C1CCC[C@@H]2C[C@@]3(C[C@@H]4CCN1[C@H]24)Nc1cc([N+](=O)[O-])ccc1NC3=NCc1ccccc1	none (no result: Giardia killer, mIDH1 inhibitor, BRCA1 expr act, IL-2 act)
O=C(NC(=O)c1ccc(F)cc1F)Nc1ccc(Cl)cc1	BRCA1 expr act 2.8µM
O=S(=O)(c1ccc2c(c1)CCCC2)N1CCN(c2nc(-c3ccccc3)nc3ccccc23)CC1	none (no result: mIDH1 inhibitor, IL-2 act)

Source: PubChem (National Center for Advancing Translational Sciences (NCATS))
